The record followed here is PubChem BioAssay (EPA / NIEHS).

Molecules are shown by their SMILES. Records with an inconclusive call do not appear. Activity calls are given as the source filed them. How the source made its calls, unless noted: active means hit-call score of the fitted dose curve at least 0.9, where 1 is the maximum; inactive means score below 0.9.

Assay [1] concerns the target Myc proto-oncogene protein (Homo sapiens) (UniProt P01106). Kind of assay: ATG_Myc_CIS: Attagene CIS-FACTORIAL HepG2 Assay for human Myelocytomatosis (Myc) Proto-Oncogene Transcription Factor (AID 2282990). Particulars: HepG2, Attagene cis-reporter transcription factor activity; actives raise or lower the signal. The method in brief: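 Fluorescence intensity of reporter-specific cDNA fragments, separated by capillary electrophoresis, gives the signal. Transfected HepG2 cells carrying cis-promoter reporter constructs are incubated with compound for 24 h; DMSO serves as baseline.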

A short description of assay [2]: ATG_NRF2_ARE_CIS: Attagene CIS-FACTORIAL HepG2 Assay for human Nuclear Factor Erythroid 2 Related Factor 2 (NFR2) response to Antioxidant Response Elements (ARE) (AID 2282992).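 On AC50: reporter mRNA level measured by RT-PCR and capillary electrophoresis fluorescence.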 Particulars: HepG2 Attagene ARE/NRF2 reporter, transcription factor activity; actives raise or lower the signal. The method in brief: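 HepG2 cells transiently transfected with multiplexed cis-element reporter constructs, 24 h after chemical dosing; reporter mRNA quantified by RT-PCR, fluorescent primer extension, HpaI digestion and capillary electrophoresis. Bidirectional fit relative to DMSO.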

A short description of assay [3]: ATG_Oct_MLP_CIS: Attagene CIS-FACTORIAL HepG2 Assay for human Octamer-Binding Transcription Factor (Oct) (AID 2282993). Particulars: HepG2 Attagene cis-factorial Oct reporter, mRNA; actives raise or lower the signal. In outline: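 Readout is reporter transcript level from RT-PCR with fluorescent primer extension and capillary electrophoresis, fitted in both directions against DMSO. Transfected HepG2 reporter units report endogenous factor activity after 24 h dosing.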

The nature of assay [4]: BSK_3C_TissueFactor: BioMAP Diversity Plus: 3C Assay for Tissue Factor Biomarker Activity (AID 2282997). Particulars: BioMAP 3C HUVEC, tissue factor biomarker readout; actives raise or lower the signal. The method in brief: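 HUVEC were treated 24 h, then surface tissue factor measured by ELISA and fitted bidirectionally against DMSO. Parallel SRB total-protein staining assessed overt cytotoxicity at the same time point.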

Assay [5] in a line: BSK_3C_VCAM1: BioMAP Diversity Plus: 3C Assay for Vascular cell adhesion molecule 1 (VCAM1) Biomarker Activity (AID 2282999). Particulars: BioMAP 3C HUVEC, VCAM1 ELISA, cytokine-stimulated; actives raise or lower the signal. The method in brief:
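Human umbilical vein endothelial cells (3C system), biomarker read by ELISA 24 h after dosing; bidirectional fit against DMSO baseline. Cytotoxicity tracked by SRB total-protein staining in parallel cultures at biomarker time.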
(In general: An ELISA detects its analyte on a solid surface through an enzyme-linked reagent.)

Assay [6] can be described thus: BSK_4H_Eotaxin3: BioMAP Diversity Plus: 4H Assay for Eotaxin 3 Biomarker Activity (AID 2283000).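 Further: CCL26 protein level quantified by ELISA in parallel with SRB cytotoxicity check.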 Particulars: primary human endothelial cells (HUVEC); actives raise or lower the signal. The method in brief: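 Eotaxin-3 (CCL26) levels were measured by ELISA in HUVEC primary cultures 24 h post-dosing. Gain or loss of signal was fitted in both directions, with DMSO serving as baseline and negative control.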

For assay [7], the target named is human Peroxisome Proliferator-activated Receptor delta (PPARd), PPARD (gene 5467) (UniProt Q03181). Kind of assay: ATG_PPARd_TRANS: Attagene TRANS-FACTORIAL HepG2 Assay for human Peroxisome Proliferator-activated Receptor delta (PPARd) (AID 2283002; active means hit-call score of the fitted dose curve at least 0.9, where 1 is the maximum). The method in brief: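 Fluorescence from capillary electrophoresis of labelled RT-PCR reporter fragments gives the signal; DMSO sets baseline. Cells: HepG2 transiently carrying GAL4-UAS reporter units plus chimeric nuclear receptor-Gal4 proteins, exposed to chemicals for 24 h.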
Sequence of human Peroxisome Proliferator-activated Receptor delta (PPARd), PPARD (gene 5467) (Q03181 whole entry, looked up, the tested form may be a part): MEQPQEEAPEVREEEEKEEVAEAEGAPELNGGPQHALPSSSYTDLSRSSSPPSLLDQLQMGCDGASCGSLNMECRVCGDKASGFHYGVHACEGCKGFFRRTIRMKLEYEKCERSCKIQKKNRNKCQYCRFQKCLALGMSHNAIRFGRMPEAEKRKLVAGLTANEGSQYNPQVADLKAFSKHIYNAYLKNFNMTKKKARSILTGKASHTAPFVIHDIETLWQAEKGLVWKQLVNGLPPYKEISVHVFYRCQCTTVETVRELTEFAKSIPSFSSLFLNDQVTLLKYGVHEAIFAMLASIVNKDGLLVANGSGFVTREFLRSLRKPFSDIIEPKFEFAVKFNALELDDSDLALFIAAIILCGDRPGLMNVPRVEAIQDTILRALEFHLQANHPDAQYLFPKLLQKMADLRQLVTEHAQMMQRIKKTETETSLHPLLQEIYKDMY

Read-out in assay [8]: Intercellular Adhesion Molecule 1 (ICAM1), ICAM1 (gene 3383)
As to the kind of experiment: BSK_3C_ICAM1: BioMAP Diversity Plus: 3C Assay for Intercellular Adhesion Molecule 1 (ICAM1) Biomarker Activity (AID 2283003). Particulars: primary human endothelial cells (HUVEC); actives raise or lower the signal. The method in brief:
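HUVEC primary cells stimulated under 3C conditions; ICAM1 measured by ELISA 24 h after compound dosing. Curves fitted bidirectionally against the DMSO baseline. Overt cytotoxicity checked by SRB staining of parallel cultures.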

In assay [9] the target is human Retinoic Acid Receptor beta (RARb), RARB (gene 5915) (UniProt P10826). Kind of assay: ATG_RARb_TRANS: Attagene TRANS-FACTORIAL HepG2 Assay for human Retinoic Acid Receptor beta (AID 2283004; active means hit-call score of the fitted dose curve at least 0.9, where 1 is the maximum). In outline: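 HepG2 cells were transiently transfected with GAL4-UAS reporter units that report activity of exogenous chimeric NR-Gal4 proteins, then exposed to compound for 24 h. Reporter mRNA was quantified by RT-PCR with capillary electrophoresis fluorescence, as gain of signal over DMSO.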
Sequence of human Retinoic Acid Receptor beta (RARb), RARB (gene 5915) (P10826 whole entry, looked up, the tested form may be a part): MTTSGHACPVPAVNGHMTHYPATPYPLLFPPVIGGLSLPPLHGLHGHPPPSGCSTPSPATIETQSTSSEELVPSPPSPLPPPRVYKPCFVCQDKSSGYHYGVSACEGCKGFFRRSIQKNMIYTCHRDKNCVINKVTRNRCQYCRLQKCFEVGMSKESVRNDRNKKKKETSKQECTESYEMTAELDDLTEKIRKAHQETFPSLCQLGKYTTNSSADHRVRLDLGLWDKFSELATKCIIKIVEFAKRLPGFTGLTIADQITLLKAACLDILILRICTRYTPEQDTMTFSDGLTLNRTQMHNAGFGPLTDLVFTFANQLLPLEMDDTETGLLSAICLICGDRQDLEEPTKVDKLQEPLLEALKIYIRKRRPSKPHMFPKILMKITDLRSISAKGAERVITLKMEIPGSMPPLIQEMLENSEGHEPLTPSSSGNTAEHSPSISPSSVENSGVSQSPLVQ

Assay [10] can be described thus: BSK_3C_Proliferation: Cell Proliferation Assessment in the BioMAP Diversity Plus: 3C Assay (AID 2283006).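 On AC50: potency may reflect either rise or fall in cell number versus DMSO.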 Particulars: primary human endothelial cells (HUVEC). The method in brief:
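Subconfluent HUVEC (3C system) cultured with chemical; relative cell number read at 48 h by sulforhodamine B total-protein staining (0.1% SRB after 10% TCA fixation, 560 nm). Bidirectional fit relative to DMSO.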

In assay [11] the target is Peroxisome proliferator-activated receptor gamma (Homo sapiens) (UniProt P37231). As to the kind of experiment: ATG_PPARg_TRANS: Attagene TRANS-FACTORIAL HepG2 Assay for human Peroxisome Proliferator-activated Receptor-gamma (PPARg) (AID 2283007; active means hit-call score of the fitted dose curve at least 0.9, where 1 is the maximum). In outline:
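Gain-of-signal endpoint relative to DMSO, derived from reporter mRNA levels quantified by RT-PCR and capillary electrophoresis. Cells were HepG2 transiently expressing a chimeric NR-Gal4 construct with GAL4-UAS reporters, exposed to chemicals for 24 h.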

The target of assay [12] is Nuclear receptor subfamily 1 group I member 2 (Homo sapiens) (UniProt O75469). As to the kind of experiment: ATG_PXR_TRANS: Attagene TRANS-FACTORIAL HepG2 Assay for human Pregnane X Receptor (PXR) (AID 2283008; active means hit-call score of the fitted dose curve at least 0.9, where 1 is the maximum). In outline:
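HepG2 cells transiently transfected with GAL4-UAS reporter units and PXR-Gal4 chimera, exposed 24 h. Reporter mRNA quantified by RT-PCR, fluorescent labelling, HpaI digestion and capillary electrophoresis; gain of signal vs DMSO.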

The target of assay [13] is human RAR-related Orphan Receptor gamma (RORg), RORC (gene 6097) (UniProt P51449). As to the kind of experiment: ATG_RORg_TRANS: Attagene TRANS-FACTORIAL HepG2 Assay for human RAR-related Orphan Receptor gamma (RORg) (AID 2283011; active means hit-call score of the fitted dose curve at least 0.9, where 1 is the maximum). In outline:
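HepG2 cells transiently transfected with GAL4-UAS reporter units and chimeric RORg-Gal4 construct; after 24 h chemical exposure, reporter mRNA measured by RT-PCR with fluorescent capillary electrophoresis, gain of signal fitted against DMSO.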

Assay [14] has as its target Retinoic acid receptor RXR-alpha (Homo sapiens) (UniProt P19793). As to the kind of experiment: ATG_RXRa_TRANS: Attagene TRANS-FACTORIAL HepG2 Assay for human Retinoid X Receptor alpha (RXRa) (AID 2283012; active means hit-call score of the fitted dose curve at least 0.9, where 1 is the maximum). The method in brief: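 HepG2 cells transiently transfected with GAL4-UAS reporter units and chimeric RXRa-Gal4 protein, treated 24 h. Reporter mRNA measured by RT-PCR, fluorescent labelling, HpaI digestion and capillary electrophoresis. Induction fitted against DMSO.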

A short description of assay [15]: BSK_3C_uPAR: BioMAP Diversity Plus: 3C Assay for Urokinase-type plasminogen activator receptor (uPAR) Biomarker Activity (AID 2282998). Particulars: BioMAP 3C HUVEC, uPAR biomarker ELISA; actives raise or lower the signal. The method in brief: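 Cell-surface uPAR on HUVEC (3C system) read by ELISA at 24 h post-treatment, with DMSO as baseline and fitting in both directions. Parallel cultures stained with SRB to flag overt cytotoxicity.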

For assay [16], the target named is human Peroxisome Proliferator-activated Receptor alpha (PPARa), PPARA (gene 5465) (UniProt Q07869). As to the kind of experiment: ATG_PPARa_TRANS: Attagene TRANS-FACTORIAL HepG2 Assay for human Peroxisome Proliferator-activated Receptor alpha (PPARa) (AID 2283001; active means hit-call score of the fitted dose curve at least 0.9, where 1 is the maximum;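 on AC50: potency for gain of reporter signal over DMSO so agonist or activator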). In outline:
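HepG2 cells transiently transfected with multiplexed GAL4-UAS reporters driven by exogenous chimeric NR-Gal4 proteins; reporter mRNA measured after 24 h dosing. Read-out by RT-PCR, 6-FAM labelling, HpaI digestion and capillary electrophoresis; gain of signal versus DMSO.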

For assay [17], the target named is Cellular tumor antigen p53 (Homo sapiens) (UniProt P04637). As to the kind of experiment: ATG_p53_CIS: Attagene CIS-FACTORIAL HepG2 Assay for human p53 Transcription Factor (AID 2282994). Particulars: HepG2 p53 cis-element reporter, Attagene mRNA; actives raise or lower the signal. The method in brief: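 HepG2 cells transiently transfected with cis-regulated multiple reporter transcription units, dosed 24 h. Reporter mRNA measured by RT-PCR, 6-FAM primer extension, HpaI digestion and capillary electrophoresis; bidirectional fit relative to DMSO.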
Sequence of Cellular tumor antigen p53 (Homo sapiens) (P04637 whole entry, looked up): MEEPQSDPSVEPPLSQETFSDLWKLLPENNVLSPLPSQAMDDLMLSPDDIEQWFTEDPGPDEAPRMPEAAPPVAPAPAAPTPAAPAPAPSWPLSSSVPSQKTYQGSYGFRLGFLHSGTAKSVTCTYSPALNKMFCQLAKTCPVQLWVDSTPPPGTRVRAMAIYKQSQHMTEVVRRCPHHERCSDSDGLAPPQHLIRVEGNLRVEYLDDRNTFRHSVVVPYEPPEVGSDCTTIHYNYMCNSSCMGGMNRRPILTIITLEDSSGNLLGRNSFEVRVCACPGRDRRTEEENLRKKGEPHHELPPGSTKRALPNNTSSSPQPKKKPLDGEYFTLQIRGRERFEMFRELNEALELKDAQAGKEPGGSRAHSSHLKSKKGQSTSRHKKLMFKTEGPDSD

Assay [18] addresses human RAR-related Orphan Receptor beta (RORb), RORB (gene 6096) (UniProt Q92753). As to the kind of experiment: ATG_RORb_TRANS: Attagene TRANS-FACTORIAL HepG2 Assay for human RAR-related Orphan Receptor beta (RORb) (AID 2283010; active means hit-call score of the fitted dose curve at least 0.9, where 1 is the maximum). In outline:
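HepG2 cells transiently transfected with GAL4-UAS reporter units expressing chimeric NR-Gal4 protein; reporter mRNA measured 24 h after dosing by RT-PCR, 6-FAM labelling and capillary electrophoresis. Gain-of-signal fitted relative to DMSO baseline.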

The target of assay [19] is Retinoic acid receptor alpha (Homo sapiens) (UniProt P10276). As to the kind of experiment: ATG_RARa_TRANS: Attagene TRANS-FACTORIAL HepG2 Assay for human Retinoic Acid Receptor alpha (RARa) (AID 2283005; active means hit-call score of the fitted dose curve at least 0.9, where 1 is the maximum). The method in brief: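 HepG2 transiently transfected with multiplex GAL4-UAS reporter units including a human RARa–GAL4 chimera; 24 h compound exposure. Reporter mRNA quantified by RT-PCR, 6-FAM labeling and capillary electrophoresis; gain of signal versus DMSO.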
Sequence of Retinoic acid receptor alpha (Homo sapiens) (P10276 whole entry, looked up, the tested form may be a part): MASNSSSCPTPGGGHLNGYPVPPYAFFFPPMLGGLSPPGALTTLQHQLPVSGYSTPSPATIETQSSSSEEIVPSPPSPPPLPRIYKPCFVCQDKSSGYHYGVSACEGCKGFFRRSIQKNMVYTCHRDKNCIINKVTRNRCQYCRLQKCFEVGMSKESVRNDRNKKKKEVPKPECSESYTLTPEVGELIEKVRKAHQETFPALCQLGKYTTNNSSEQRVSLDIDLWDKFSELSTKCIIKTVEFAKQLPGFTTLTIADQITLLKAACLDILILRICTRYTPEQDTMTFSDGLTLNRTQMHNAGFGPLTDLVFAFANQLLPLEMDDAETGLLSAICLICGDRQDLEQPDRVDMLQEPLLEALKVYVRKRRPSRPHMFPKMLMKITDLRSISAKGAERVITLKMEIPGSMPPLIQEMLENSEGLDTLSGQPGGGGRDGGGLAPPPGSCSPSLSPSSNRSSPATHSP

Sequence of human RAR-related Orphan Receptor gamma (RORg), RORC (gene 6097) (P51449 whole entry, looked up, the tested form may be a part): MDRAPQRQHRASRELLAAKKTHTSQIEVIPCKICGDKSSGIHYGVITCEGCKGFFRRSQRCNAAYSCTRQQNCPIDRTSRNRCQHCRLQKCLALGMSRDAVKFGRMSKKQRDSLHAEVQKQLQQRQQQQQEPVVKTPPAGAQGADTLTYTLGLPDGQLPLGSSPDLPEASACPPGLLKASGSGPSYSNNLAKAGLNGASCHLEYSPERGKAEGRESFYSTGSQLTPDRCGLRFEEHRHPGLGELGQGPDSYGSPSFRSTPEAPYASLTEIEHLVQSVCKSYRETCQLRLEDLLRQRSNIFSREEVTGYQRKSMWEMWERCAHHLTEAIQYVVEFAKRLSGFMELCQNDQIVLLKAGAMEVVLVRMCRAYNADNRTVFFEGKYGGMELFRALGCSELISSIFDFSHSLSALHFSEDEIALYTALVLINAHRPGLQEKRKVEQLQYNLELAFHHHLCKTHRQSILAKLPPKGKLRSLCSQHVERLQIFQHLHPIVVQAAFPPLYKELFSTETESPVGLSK
Sequence of Retinoic acid receptor RXR-alpha (Homo sapiens) (P19793 whole entry, looked up, the tested form may be a part): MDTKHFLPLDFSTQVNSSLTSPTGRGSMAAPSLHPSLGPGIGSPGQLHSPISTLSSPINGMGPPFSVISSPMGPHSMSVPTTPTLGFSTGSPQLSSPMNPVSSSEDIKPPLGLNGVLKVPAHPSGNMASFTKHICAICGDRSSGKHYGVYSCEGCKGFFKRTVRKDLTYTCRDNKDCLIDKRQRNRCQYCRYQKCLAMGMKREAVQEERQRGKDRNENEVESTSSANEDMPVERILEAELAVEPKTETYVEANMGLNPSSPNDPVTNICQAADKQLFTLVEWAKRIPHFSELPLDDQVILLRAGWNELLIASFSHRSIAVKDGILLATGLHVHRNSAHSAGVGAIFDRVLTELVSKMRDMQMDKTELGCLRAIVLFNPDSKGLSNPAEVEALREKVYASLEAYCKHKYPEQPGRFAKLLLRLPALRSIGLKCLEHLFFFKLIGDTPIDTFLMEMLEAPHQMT
Sequence of Peroxisome proliferator-activated receptor gamma (Homo sapiens) (P37231 whole entry, looked up, the tested form may be a part): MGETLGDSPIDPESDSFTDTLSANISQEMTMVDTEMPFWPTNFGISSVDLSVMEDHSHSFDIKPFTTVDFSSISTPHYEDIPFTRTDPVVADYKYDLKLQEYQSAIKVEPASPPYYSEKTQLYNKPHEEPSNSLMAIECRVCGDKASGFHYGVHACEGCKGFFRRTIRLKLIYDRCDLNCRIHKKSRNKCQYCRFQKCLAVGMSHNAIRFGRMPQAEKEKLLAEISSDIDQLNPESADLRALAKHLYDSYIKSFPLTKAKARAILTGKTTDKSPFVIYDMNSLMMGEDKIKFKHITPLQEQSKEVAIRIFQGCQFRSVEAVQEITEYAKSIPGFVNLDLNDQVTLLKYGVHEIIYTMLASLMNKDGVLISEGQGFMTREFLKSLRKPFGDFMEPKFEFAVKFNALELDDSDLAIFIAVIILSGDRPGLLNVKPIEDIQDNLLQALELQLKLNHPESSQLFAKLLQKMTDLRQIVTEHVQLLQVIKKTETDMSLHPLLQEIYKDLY
Sequence of human Peroxisome Proliferator-activated Receptor alpha (PPARa), PPARA (gene 5465) (Q07869 whole entry, looked up, the tested form may be a part): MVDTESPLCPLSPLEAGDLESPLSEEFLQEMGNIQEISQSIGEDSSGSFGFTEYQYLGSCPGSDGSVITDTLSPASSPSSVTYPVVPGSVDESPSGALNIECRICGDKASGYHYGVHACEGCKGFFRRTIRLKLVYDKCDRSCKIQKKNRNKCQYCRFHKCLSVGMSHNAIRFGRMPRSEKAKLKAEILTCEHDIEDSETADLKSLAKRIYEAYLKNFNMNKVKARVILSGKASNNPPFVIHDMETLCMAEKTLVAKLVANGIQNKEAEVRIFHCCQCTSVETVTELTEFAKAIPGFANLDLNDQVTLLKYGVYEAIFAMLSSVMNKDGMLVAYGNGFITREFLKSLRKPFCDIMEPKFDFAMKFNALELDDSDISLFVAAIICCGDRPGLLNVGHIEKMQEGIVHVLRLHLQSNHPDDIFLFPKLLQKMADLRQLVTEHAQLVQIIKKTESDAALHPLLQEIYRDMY
Sequence of Myc proto-oncogene protein (Homo sapiens) (P01106 whole entry, looked up, the tested form may be a part): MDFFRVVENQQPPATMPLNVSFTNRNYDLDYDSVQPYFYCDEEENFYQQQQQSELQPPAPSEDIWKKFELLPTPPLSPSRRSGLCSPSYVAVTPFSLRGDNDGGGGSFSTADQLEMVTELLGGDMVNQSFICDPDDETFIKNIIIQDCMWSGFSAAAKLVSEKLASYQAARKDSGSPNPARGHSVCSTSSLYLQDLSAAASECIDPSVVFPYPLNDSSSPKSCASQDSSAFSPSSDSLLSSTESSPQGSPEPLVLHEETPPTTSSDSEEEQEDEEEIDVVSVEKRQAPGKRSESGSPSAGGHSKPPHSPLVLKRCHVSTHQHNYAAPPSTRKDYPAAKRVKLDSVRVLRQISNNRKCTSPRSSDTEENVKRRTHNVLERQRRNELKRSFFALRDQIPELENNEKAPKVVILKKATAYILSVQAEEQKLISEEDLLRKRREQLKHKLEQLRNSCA
Sequence of Nuclear receptor subfamily 1 group I member 2 (Homo sapiens) (O75469 whole entry, looked up, the tested form may be a part): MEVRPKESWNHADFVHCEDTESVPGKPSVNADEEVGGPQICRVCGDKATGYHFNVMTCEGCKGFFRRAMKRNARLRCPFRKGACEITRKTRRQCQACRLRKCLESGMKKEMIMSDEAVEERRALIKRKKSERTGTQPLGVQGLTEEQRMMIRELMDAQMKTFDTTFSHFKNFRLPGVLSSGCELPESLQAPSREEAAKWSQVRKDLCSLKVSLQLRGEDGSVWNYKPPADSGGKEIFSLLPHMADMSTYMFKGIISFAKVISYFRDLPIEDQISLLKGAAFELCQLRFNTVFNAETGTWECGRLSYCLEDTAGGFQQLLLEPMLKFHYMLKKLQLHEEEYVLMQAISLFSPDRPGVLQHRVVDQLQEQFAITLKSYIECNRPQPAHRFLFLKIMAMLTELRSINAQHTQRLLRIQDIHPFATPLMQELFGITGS

For `O=c1[nH]cnc2c1ncn2[C@H]1CC[C@@H](CO)O1`, the molecule was called inactive in [1], in [2], in assay [3], in assay [4], in assay [5] and in assay [6]. The call in assay [7], in assay [8], in assay [9], in assay [10], in assay [11] and in assay [12] was inactive. Moreover, the molecule was called inactive in assay [13] and in assay [14].
Consider `CNC(C)=O`, for which the result in assay [1], in assay [2], in [4], in assay [15], in assay [5] and in [6] was inactive. Further, the molecule was classed as inactive in assay [7], in assay [8] and in assay [10].
For `Cc1ncc([C@@H](CCCCCCc2ccc3c(n2)NCCC3)CC(=O)O)cn1`, the call in [1], in assay [2], in assay [3], in [4], in assay [15] and in assay [5] was inactive. Also, the result in assay [6], in assay [7], in [8], in [12], in [13] and in assay [14] was inactive. The AC50 is 19.8 µM (active) in assay [16], 2.14 µM (active) in [10] and 100 µM (active) in [11].
As to `CCc1cccc(CC)c1N`, the molecule was classed as inactive in assay [1], in [2], in [3], in assay [17], in assay [4] and in assay [5]. The result in assay [6], in assay [7], in assay [8], in assay [10], in [12] and in [13] was inactive.
Consider `O=S1(=O)CCCO1`, for which the call in assay [1], in assay [2], in assay [3], in [17], in assay [4] and in assay [15] was inactive. Also, the result in [5], in assay [6], in assay [16], in assay [7], in [8] and in assay [10] was inactive. In addition, the call in [18] was inactive.
In the case of `CC(C)c1nnc2ccc(-c3ocnc3-c3cc(F)ccc3F)cn12`, the outcome in [1], in assay [17], in assay [15], in [5], in assay [6] and in assay [16] was inactive. For the same molecule, the call in assay [7], in assay [8], in [9], in [19], in assay [10] and in assay [11] was inactive. Besides, the result in [12] and in assay [14] was inactive. Moreover, the results for the AC50 in assay [3] and in assay [4] were 130 µM (active) and 0.743 µM (active), respectively.
On to `c1ccc2ncccc2c1`, for which the outcome in [1], in [2], in [17], in [4], in [15] and in [5] was inactive. For the same molecule, the outcome in assay [6], in [16], in assay [8], in assay [10], in assay [13] and in assay [14] was inactive.
In the case of `c1ccc(C(O[C@@H]2CCCN(CCc3ccc4c(c3)OCO4)C2)c2ccccc2)cc1`, the result in [1], in assay [4], in [5], in assay [6], in assay [7] and in [8] was inactive. Moreover, in [13], the molecule was classed as inactive. Besides, the AC50 in assay [2] is 33 µM (active); in assay [3], 23.3 µM (active); in assay [17] it was 52.6 µM (active); in assay [10] it was 28.5 µM (active); in [11] it was 20.7 µM (active); in assay [12] it was 0.916 µM (active).

For orientation: AC50 means the midpoint of the concentration-response curve, whichever way the signal moves.
